Laboratory results taken from PubChem BioAssay (NCI).
The panel holds about 83,000 compounds, 20% with a hit somewhere; the sample as a whole holds those more often.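 Activity criterion: percent growth below 10, measured after cells in 96-well plates were exposed to a single compound concentration for 48 hours.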 A number with no mark means an inactive call. The source made the active and inactive calls.

Columns and labels:
Experiment in all cases: NCI-60 one-dose screen, 48 h (100 = growth as untreated, 0 = no growth, -100 = all killed)
Settings in all cases: 10 µM unless noted
OVCAR-8 ovarian = test system: OVCAR-8 ovarian
OVCAR-5 ovarian = test system: OVCAR-5 ovarian
OVCAR-4 ovarian = test system: OVCAR-4 ovarian
SK-OV-3 ovarian = test system: SK-OV-3 ovarian
IGROV1 ovarian = test system: IGROV1 ovarian
OVCAR-3 ovarian = test system: OVCAR-3 ovarian
HS 578T breast = test system: HS 578T breast
NCI/ADR-RES ovarian = test system: NCI/ADR-RES ovarian
T-47D breast = test system: T-47D breast

CCn1c2ccccc2c2ccc(C(C)=O)cc21
growth (OVCAR-8 ovarian): 104%
growth (OVCAR-5 ovarian): 89.9%
growth (OVCAR-4 ovarian): 96.7%
growth (SK-OV-3 ovarian): 111%
growth (IGROV1 ovarian): 111%
growth (OVCAR-3 ovarian): 112%
growth (HS 578T breast): 144%
growth (NCI/ADR-RES ovarian): 101%
growth (T-47D breast): 96.6%

[O-]/[N+](=C\C=C\c1ccccc1)c1ccccc1
growth (OVCAR-8 ovarian): 121%
growth (OVCAR-5 ovarian): 107%
growth (OVCAR-4 ovarian): 92.1%
growth (SK-OV-3 ovarian): 110%
growth (IGROV1 ovarian): 113%
growth (OVCAR-3 ovarian): 99.9%
growth (HS 578T breast): 130%
growth (NCI/ADR-RES ovarian): 103%
growth (T-47D breast): 95.6%

CCOc1cc(C(C)(C)C)ccc1C1=N[C@H](c2ccc(Cl)cc2)[C@H](c2ccc(Cl)cc2)N1C(=O)N1CCN(CC#Cc2cccc3c2CN([C@@H]2CCC(=O)NC2=O)C3=O)CC1
growth (OVCAR-8 ovarian): 17.2%
growth (OVCAR-5 ovarian): 76%
growth (OVCAR-4 ovarian): 26.5%
growth (SK-OV-3 ovarian): 62.4%
growth (IGROV1 ovarian): 8.46% (active)
growth (OVCAR-3 ovarian): 41.1%
growth (HS 578T breast): 16.9%
growth (NCI/ADR-RES ovarian): 25.9%
growth (T-47D breast): 13.3%

CCCCCCCCCCCCCCCCCC1=NC(C)(C)CN1CCO
growth (OVCAR-8 ovarian): 1.75% (active)
growth (OVCAR-5 ovarian): 82.4%
growth (OVCAR-4 ovarian): 33.5%
growth (SK-OV-3 ovarian): -36.2% (active)
growth (IGROV1 ovarian): -26.4% (active)
growth (OVCAR-3 ovarian): -9.27% (active)
growth (HS 578T breast): -38.4% (active)
growth (NCI/ADR-RES ovarian): 55.5%
growth (T-47D breast): -23.9% (active)

COc1ccc(OC)c(/C=C/c2nc(=S)n(-c3ccc(Cl)cc3)[nH]2)c1
growth (OVCAR-8 ovarian): 88.6%
growth (OVCAR-5 ovarian): 116%
growth (OVCAR-4 ovarian): 91.6%
growth (SK-OV-3 ovarian): 73.5%
growth (IGROV1 ovarian): 40.1%
growth (OVCAR-3 ovarian): 29.4%
growth (HS 578T breast): 98.7%
growth (T-47D breast): 72.5%

COc1ccc(C2CC(c3cccc(Nc4ccnc5cc(Cl)ccc45)c3)=NN2C=O)cc1 (stereo not drawn)
growth (OVCAR-8 ovarian): 35.1%
growth (OVCAR-5 ovarian): 45.3%
growth (OVCAR-4 ovarian): 61.7%
growth (SK-OV-3 ovarian): 19%
growth (IGROV1 ovarian): 32.7%
growth (OVCAR-3 ovarian): -22.7% (active)
growth (HS 578T breast): -3.1% (active)
growth (NCI/ADR-RES ovarian): 8.68% (active)
growth (T-47D breast): 43.5%

CCCCCCC(C)(O)c1ccccc1 (stereo not drawn)
growth (OVCAR-8 ovarian): 115%
growth (OVCAR-5 ovarian): 98.5%
growth (OVCAR-4 ovarian): 110%
growth (SK-OV-3 ovarian): 103%
growth (IGROV1 ovarian): 122%
growth (OVCAR-3 ovarian): 117%
growth (HS 578T breast): 117%
growth (NCI/ADR-RES ovarian): 101%
growth (T-47D breast): 101%

COc1ccc(-c2noc(N)c2-c2cc(OC)c3c(c2)OCO3)cc1
growth (OVCAR-8 ovarian): 26.6%
growth (OVCAR-5 ovarian): 61.6%
growth (OVCAR-4 ovarian): 91.7%
growth (SK-OV-3 ovarian): 27.6%
growth (IGROV1 ovarian): 44.6%
growth (OVCAR-3 ovarian): -9.87% (active)
growth (HS 578T breast): 21.4%
growth (NCI/ADR-RES ovarian): 9.7% (active)
growth (T-47D breast): 33.7%

COc1ccc(/C=N\Nc2ccc([N+](=O)[O-])cn2)cc1OC
growth (OVCAR-8 ovarian): 14.6%
growth (OVCAR-5 ovarian): 22.2%
growth (OVCAR-4 ovarian): -56.6% (active)
growth (SK-OV-3 ovarian): 36.8%
growth (IGROV1 ovarian): 23.2%
growth (OVCAR-3 ovarian): 47%
growth (HS 578T breast): 47.8%
growth (NCI/ADR-RES ovarian): 65%
growth (T-47D breast): -7.26% (active)

Clc1ncn[nH]1
growth (OVCAR-8 ovarian): 92%
growth (OVCAR-5 ovarian): 107%
growth (OVCAR-4 ovarian): 100%
growth (SK-OV-3 ovarian): 96.3%
growth (IGROV1 ovarian): 105%
growth (OVCAR-3 ovarian): 105%
growth (HS 578T breast): 106%
growth (NCI/ADR-RES ovarian): 106%
growth (T-47D breast): 99.5%

COc1ccc(-c2nnc(COc3ccc(NC(=O)Nc4cc(C(F)(F)F)cc(C(F)(F)F)c4)cc3F)o2)cc1
growth (OVCAR-8 ovarian): 11.4%
growth (OVCAR-5 ovarian): 29%
growth (OVCAR-4 ovarian): 19.2%
growth (SK-OV-3 ovarian): 18.4%
growth (IGROV1 ovarian): 44.4%
growth (OVCAR-3 ovarian): 2.67% (active)
growth (HS 578T breast): 16.8%
growth (NCI/ADR-RES ovarian): 10.6%
growth (T-47D breast): 20.4%

CC1SC(c2c(Cl)cccc2Cl)N(NC(=O)c2[nH]c3ccc(F)cc3c2-c2ccccc2)C1=O (stereo not drawn)
growth (OVCAR-8 ovarian): 33.1%
growth (OVCAR-5 ovarian): 78.3%
growth (OVCAR-4 ovarian): -54.7% (active)
growth (SK-OV-3 ovarian): 19.1%
growth (IGROV1 ovarian): -6.28% (active)
growth (OVCAR-3 ovarian): -62.2% (active)
growth (HS 578T breast): -8.04% (active)
growth (T-47D breast): 2.88% (active)

COc1cc(/C=C2\COc3ccc(O)c(O)c3C2=O)cc(OC)c1
growth (OVCAR-8 ovarian): 14.6%
growth (OVCAR-5 ovarian): -29.2% (active)
growth (OVCAR-4 ovarian): 31.1%
growth (SK-OV-3 ovarian): 38.2%
growth (IGROV1 ovarian): -61.3% (active)
growth (OVCAR-3 ovarian): -32.3% (active)
growth (HS 578T breast): 21.8%
growth (NCI/ADR-RES ovarian): 0.0937% (active)
growth (T-47D breast): -12.1% (active)

COc1ccc(-c2cnnn2-c2cc(OC)c3c(c2)OCO3)cc1
growth (OVCAR-8 ovarian): 13.1%
growth (OVCAR-5 ovarian): 45.1%
growth (OVCAR-4 ovarian): 64.7%
growth (SK-OV-3 ovarian): -1.59% (active)
growth (IGROV1 ovarian): 17.9%
growth (OVCAR-3 ovarian): -37.5% (active)
growth (HS 578T breast): 5.54% (active)
growth (NCI/ADR-RES ovarian): 12.1%
growth (T-47D breast): 50.3%

CCN(CC)CCCNCCCNc1cc(OC)cc2cccnc12
growth (OVCAR-8 ovarian): 88.8%
growth (OVCAR-5 ovarian): 94.5%
growth (OVCAR-4 ovarian): -62.3% (active)
growth (SK-OV-3 ovarian): 111%
growth (IGROV1 ovarian): 73.9%
growth (OVCAR-3 ovarian): 32.8%
growth (HS 578T breast): 94.9%
growth (NCI/ADR-RES ovarian): 93.2%
growth (T-47D breast): 64.7%
